# Results from PubChem BioAssay AID1159580 (chemical genetic matrix, 2015).
# The whole screen tested about 5,500 compounds, of which about 2,000 (36%) were called active. Inconclusive results (about 18%) are left out. This is one part of the list. A number with no mark means an inactive call. No stated cut-off is given here; in the data, active means normalized growth mostly below about 0.91 (no sharp cut-off); inconclusive means no clear call, values can overlap the other calls; inactive means mostly above about 0.92.
# Assay: chemical genetic growth profiling, strain panel (AID 1159580);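 further: tested at 20 µM; growth read once vehicle control cultures reached saturation at 30 °C; 1 = growth at the plate median or of vehicle wells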
# Conditions: growth OD
compound,measurement,setting,value
O=C(O)/C=C/C=C/c1ccccc1,normalized growth,"S. cerevisiae deletion strains, locus YJR066W, strain TOR1, stronger effect = lower value",0.162 (active)
same,normalized growth,"S. cerevisiae deletion strains, locus YKL009W, strain mrt4, stronger effect = lower value",0.784 (active)
same,normalized growth,"S. cerevisiae deletion strains, locus YKL068W, stronger effect = lower value",0.854 (active)
same,normalized growth,"S. cerevisiae deletion strains, locus YKL085W, strain MDH1 (second series), stronger effect = lower value",0.773 (active)
same,normalized growth,"S. cerevisiae deletion strains, locus YKL085W, strain MDH1, stronger effect = lower value",0.773 (active)
same,normalized growth,"S. cerevisiae deletion strains, locus YKL160W, strain elf1, stronger effect = lower value",0.831 (active)
same,normalized growth,"S. cerevisiae deletion strains, locus YKR001C, strain vps1, stronger effect = lower value",0.792 (active)
same,normalized growth,"S. cerevisiae deletion strains, locus YKR026C, strain gcn3, stronger effect = lower value",0.808 (active)
same,normalized growth,"S. cerevisiae deletion strains, locus YKR091W, strain srl3, stronger effect = lower value",0.83 (active)
same,normalized growth,"S. cerevisiae deletion strains, locus YLL001W, strain dnm1, stronger effect = lower value",0.782 (active)
same,normalized growth,"S. cerevisiae deletion strains, locus YLL026W, stronger effect = lower value",0.831 (active)
same,normalized growth,"S. cerevisiae deletion strains, locus YLL041C, strain sdh2, stronger effect = lower value",0.829 (active)
same,normalized growth,"S. cerevisiae deletion strains, locus YLR027C, strain aat2, stronger effect = lower value",0.827 (active)
same,normalized growth,"S. cerevisiae deletion strains, locus YLR039C, strain RIC1, stronger effect = lower value",0.832
same,normalized growth,"S. cerevisiae deletion strains, locus YLR058C, strain SHM2, stronger effect = lower value",0.98
same,normalized growth,"S. cerevisiae deletion strains, locus YLR102C, strain apc9, stronger effect = lower value",0.932
same,normalized growth,"S. cerevisiae deletion strains, locus YLR113W, strain HOG1, stronger effect = lower value",0.26 (active)
same,normalized growth,"S. cerevisiae deletion strains, locus YLR221C, strain rsa3, stronger effect = lower value",0.778 (active)
same,normalized growth,"S. cerevisiae deletion strains, locus YLR258W, strain gsy2, stronger effect = lower value",0.817 (active)
same,normalized growth,"S. cerevisiae deletion strains, locus YLR262C, strain YPT6 (second series), stronger effect = lower value",0.518 (active)
same,normalized growth,"S. cerevisiae deletion strains, locus YLR262C, strain YPT6, stronger effect = lower value",0.886
same,normalized growth,"S. cerevisiae deletion strains, locus YLR268W, strain sec22, stronger effect = lower value",0.887
same,normalized growth,"S. cerevisiae deletion strains, locus YLR320W, strain mms22, stronger effect = lower value",0.771 (active)
same,normalized growth,"S. cerevisiae deletion strains, locus YLR330W, strain CHS5, stronger effect = lower value",0.952
same,normalized growth,"S. cerevisiae deletion strains, locus YLR342W, strain FKS1 (second series), stronger effect = lower value",0.882
same,normalized growth,"S. cerevisiae deletion strains, locus YLR342W, strain FKS1, stronger effect = lower value",0.812 (active)
same,normalized growth,"S. cerevisiae deletion strains, locus YLR357W, strain rsc2, stronger effect = lower value",0.732 (active)
same,normalized growth,"S. cerevisiae deletion strains, locus YLR370C, strain arc18, stronger effect = lower value",0.813 (active)
same,normalized growth,"S. cerevisiae deletion strains, locus YLR371W, strain rom2, stronger effect = lower value",0.913
same,normalized growth,"S. cerevisiae deletion strains, locus YLR384C, strain iki3, stronger effect = lower value",0.827 (active)
same,normalized growth,"S. cerevisiae deletion strains, locus YLR418C, strain cdc73, stronger effect = lower value",0.859
same,normalized growth,"S. cerevisiae deletion strains, locus YML016C, strain PPZ1, stronger effect = lower value",0.994
same,normalized growth,"S. cerevisiae deletion strains, locus YML032C, strain rad52, stronger effect = lower value",0.908
same,normalized growth,"S. cerevisiae deletion strains, locus YML120C, strain ndi1, stronger effect = lower value",0.822 (active)
same,normalized growth,"S. cerevisiae deletion strains, locus YML124C, strain tub3, stronger effect = lower value",0.917 (active)
same,normalized growth,"S. cerevisiae deletion strains, locus YMR058W, strain fet3, stronger effect = lower value",0.793 (active)
same,normalized growth,"S. cerevisiae deletion strains, locus YMR078C, strain ctf18, stronger effect = lower value",0.9 (active)
same,normalized growth,"S. cerevisiae deletion strains, locus YMR125W, strain sto1, stronger effect = lower value",0.857 (active)
same,normalized growth,"S. cerevisiae deletion strains, locus YMR129W, stronger effect = lower value",0.824 (active)
same,normalized growth,"S. cerevisiae deletion strains, locus YMR205C, strain PFK2, stronger effect = lower value",0.826 (active)
same,normalized growth,"S. cerevisiae deletion strains, locus YMR223W, strain ubp8, stronger effect = lower value",0.934
same,normalized growth,"S. cerevisiae deletion strains, locus YMR231W, strain pep5, stronger effect = lower value",0.835 (active)
same,normalized growth,"S. cerevisiae deletion strains, locus YMR307W, strain GAS1, stronger effect = lower value",0.924
same,normalized growth,"S. cerevisiae deletion strains, locus YNL067W, strain RPL9B, stronger effect = lower value",0.954
same,normalized growth,"S. cerevisiae deletion strains, locus YNL071W, strain lat1, stronger effect = lower value",0.775 (active)
same,normalized growth,"S. cerevisiae deletion strains, locus YNL153C, strain GIM3, stronger effect = lower value",0.952
same,normalized growth,"S. cerevisiae deletion strains, locus YNL183C, strain NPR1, stronger effect = lower value",0.168 (active)
same,normalized growth,"S. cerevisiae deletion strains, locus YNL209W, strain ssb2, stronger effect = lower value",0.863 (active)
same,normalized growth,"S. cerevisiae deletion strains, locus YNL233W, strain BNI4, stronger effect = lower value",0.949
same,normalized growth,"S. cerevisiae deletion strains, locus YNL248C, strain rpa49, stronger effect = lower value",0.832 (active)
same,normalized growth,"S. cerevisiae deletion strains, locus YNL250W, strain rad50, stronger effect = lower value",0.823 (active)
same,normalized growth,"S. cerevisiae deletion strains, locus YNL271C, strain bni1, stronger effect = lower value",0.772 (active)
same,normalized growth,"S. cerevisiae deletion strains, locus YNL298W, strain CLA4, stronger effect = lower value",0.692 (active)
same,normalized growth,"S. cerevisiae deletion strains, locus YNL307C, strain MCK1, stronger effect = lower value",0.93
same,normalized growth,"S. cerevisiae deletion strains, locus YNL322C, strain KRE1 (second series), stronger effect = lower value",0.746 (active)
same,normalized growth,"S. cerevisiae deletion strains, locus YNL322C, strain KRE1, stronger effect = lower value",0.985
same,normalized growth,"S. cerevisiae deletion strains, locus YNR049C, strain mso1, stronger effect = lower value",0.771 (active)
same,normalized growth,"S. cerevisiae deletion strains, locus YNR052C, strain pop2, stronger effect = lower value",0.925
same,normalized growth,"S. cerevisiae deletion strains, locus YOL006C, strain TOP1, stronger effect = lower value",1.11
same,normalized growth,"S. cerevisiae deletion strains, locus YOL012C, strain htz1",1.04
same,normalized growth,"S. cerevisiae deletion strains, locus YOL147C, strain pex11, stronger effect = lower value",0.927 (active)
same,normalized growth,"S. cerevisiae deletion strains, locus YOR001W, strain rrp6, stronger effect = lower value",0.794 (active)
same,normalized growth,"S. cerevisiae deletion strains, locus YOR061W, strain CKA2, stronger effect = lower value",0.973
same,normalized growth,"S. cerevisiae deletion strains, locus YOR069W, strain VPS5, stronger effect = lower value",0.974
same,normalized growth,"S. cerevisiae deletion strains, locus YOR070C, strain gyp1, stronger effect = lower value",0.831 (active)
same,normalized growth,"S. cerevisiae deletion strains, locus YOR080W, strain dia2, stronger effect = lower value",0.835 (active)
same,normalized growth,"S. cerevisiae deletion strains, locus YOR083W, strain WHI5, stronger effect = lower value",0.808 (active)
same,normalized growth,"S. cerevisiae deletion strains, locus YOR106W, strain vam3, stronger effect = lower value",0.793 (active)
same,normalized growth,"S. cerevisiae deletion strains, locus YOR136W, strain idh2, stronger effect = lower value",0.938
same,normalized growth,"S. cerevisiae deletion strains, locus YOR144C, strain elg1, stronger effect = lower value",0.926 (active)
same,normalized growth,"S. cerevisiae deletion strains, locus YOR184W, strain ser1, stronger effect = lower value",0.928
same,normalized growth,"S. cerevisiae deletion strains, locus YOR231W, strain MKK1, stronger effect = lower value",0.27 (active)
same,normalized growth,"S. cerevisiae deletion strains, locus YOR265W, strain rbl2, stronger effect = lower value",0.836 (active)
same,normalized growth,"S. cerevisiae deletion strains, locus YOR270C, strain vph1, stronger effect = lower value",0.687 (active)
same,normalized growth,"S. cerevisiae deletion strains, locus YOR290C, strain snf2, stronger effect = lower value",0.737 (active)
same,normalized growth,"S. cerevisiae deletion strains, locus YOR316C, strain cot1, stronger effect = lower value",0.932
same,normalized growth,"S. cerevisiae deletion strains, locus YPL051W, strain arl3, stronger effect = lower value",0.83 (active)
same,normalized growth,"S. cerevisiae deletion strains, locus YPL055C, strain LGE1, stronger effect = lower value",0.965
same,normalized growth,"S. cerevisiae deletion strains, locus YPL078C, strain atp4, stronger effect = lower value",0.771 (active)
same,normalized growth,"S. cerevisiae deletion strains, locus YPL106C, strain sse1, stronger effect = lower value",0.821 (active)
same,normalized growth,"S. cerevisiae deletion strains, locus YPL240C, strain hsp82, stronger effect = lower value",0.806 (active)
same,normalized growth,"S. cerevisiae deletion strains, locus YPL256C, strain CLN2, stronger effect = lower value",0.226 (active)
same,normalized growth,"S. cerevisiae deletion strains, locus YPR119W, strain clb2, stronger effect = lower value",0.922 (active)
same,normalized growth,"S. cerevisiae deletion strains, locus YPR141C, strain kar3, stronger effect = lower value",0.877 (active)
same,normalized growth,"S. cerevisiae deletion strains, locus YPR163C, strain tif3, stronger effect = lower value",0.908 (active)
same,normalized growth,"S. cerevisiae deletion strains, locus YPR167C, strain met16, stronger effect = lower value",0.926
same,normalized growth,"S. cerevisiae deletion strains, strain wtn01, stronger effect = lower value",0.926
same,normalized growth,"S. cerevisiae strains, strain wild type, stronger effect = lower value",0.976
